# Data as given in the supplement of paper PMC8728848.
# This excerpt belongs to a sample that is enriched for the strongest signals.
# B1: AT3G44510(29) (Arabidopsis thaliana), F4J341 (protein)
# chain: MEEHLQGRIKLHDGRYLAYKERGVPKDDAKFTIVLVHGFGSSKDMNFNVSQELVNEIGIYFVLYDRAGYGESDPNPKRSLKSEAYDVQELADGLEIGSRFYLIGISMGSYTVWSCLKHIPQRLAGVAMVAPVVNFRWPSIPKSLMPKDYRREVAKWSVWIANYFPGLLQWLVTQNMFSTTSMLEKNPVYFNDQDIEVLKHIKGFPMLTKEKLRERGVFGTLRSDFLVAFGDWDFDPADLPDPSLSGPEKGSSSVHIWQGYEDKVMPFQLQRCLCRKLPWIRYHEVPKGGHLIVHYDGICDAILKSLLLGEDLPMYKPKAVITEPA
# Key:
# Test in all cases: glycan array binding signal (z-score within array); higher = stronger binding
# Conditions in all cases: glycan notation: IUPAC condensed, linker removed
# [1] = biological target: Fuc(a1-2)Gal(b1-3)GlcNAc
# Summary of the method: (§1)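 Glycan array data were curated from 3228 arrays in the Consortium for Functional Glycomics database and kept only where the protein sequence was available. Glycan names were converted to IUPAC-condensed notation, and columns mapping to the same glycan were averaged. The binding signal is a within-array Z-score, averaged across arrays of the same protein sequence at different concentrations or buffers and across linkers. Negative Z-scores can be read as non-binding.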
# [2] = biological target: Fuc(a1-2)Gal(b1-3)[Fuc(a1-4)]GlcNAc(b1-3)[Gal(b1-4)GlcNAc(b1-6)]Gal(b1-4)Glc
# Summary of the method: as §1
# [3] = biological target: Fuc(a1-2)Gal(b1-4)GlcNAc(b1-6)GalNAc
# Summary of the method: as §1
# [4] = biological target: Fuc(a1-2)Gal(b1-4)[Fuc(a1-3)]GlcNAc
# Summary of the method: as §1
# [5] = biological target: Fuc(a1-2)Gal(b1-4)[Fuc(a1-3)]GlcNAc(b1-2)Man(a1-3)[Fuc(a1-2)Gal(b1-4)[Fuc(a1-3)]GlcNAc(b1-2)Man(a1-6)]Man(b1-4)GlcNAc(b1-4)[Fuc(a1-6)]GlcNAc
# Summary of the method: as §1
# [6] = biological target: Fuc(a1-2)Gal(b1-4)[Fuc(a1-3)]GlcNAc(b1-3)Gal(b1-4)[Fuc(a1-3)]GlcNAc
# Summary of the method: as §1
# [7] = biological target: Fuc(a1-2)Gal3S(b1-4)GlcNAc
# Summary of the method: as §1
# [8] = biological target: Fuc(a1-2)[Gal(a1-3)]Gal
# Summary of the method: as §1
# [9] = biological target: Fuc(a1-2)[Gal(a1-3)]Gal(b1-4)GlcNAc(b1-2)Man(a1-3)[Fuc(a1-2)[Gal(a1-3)]Gal(b1-4)GlcNAc(b1-2)Man(a1-6)]Man(b1-4)GlcNAc(b1-4)[Fuc(a1-6)]GlcNAc
# Summary of the method: as §1
# [10] = biological target: Fuc(a1-2)[GalNAc(a1-3)]Gal(b1-3)GalNAc(b1-3)Gal(a1-4)Gal(b1-4)Glc
# Summary of the method: as §1
# [11] = biological target: Fuc(a1-2)[GalNAc(a1-3)]Gal(b1-3)GlcNAc(b1-2)Man(a1-3)[Fuc(a1-2)[GalNAc(a1-3)]Gal(b1-3)GlcNAc(b1-2)Man(a1-6)]Man(b1-4)GlcNAc(b1-4)[Fuc(a1-6)]GlcNAc
# Summary of the method: as §1
# [12] = biological target: Fuc(a1-2)[GalNAc(a1-3)]Gal(b1-4)[Fuc(a1-3)]GlcNAc
# Summary of the method: as §1
# [13] = biological target: Fuc(a1-2)[GalNAc(a1-3)]Gal(b1-4)[Fuc(a1-3)]GlcNAc(b1-3)GalNAc
# Summary of the method: as §1
# [14] = biological target: Fuc(a1-3)[GalNAc(b1-4)]GlcNAc6S
# Summary of the method: as §1
# [15] = biological target: Gal(a1-3)Gal(b1-4)Glc
# Summary of the method: as §1
# [16] = biological target: Gal(a1-3)GalNAc
# Summary of the method: as §1
# [17] = biological target: Gal(a1-3)[Gal(a1-4)]Gal(b1-4)GlcNAc
# Summary of the method: as §1
# [18] = biological target: Gal(a1-4)Gal(b1-4)Glc
# Summary of the method: as §1
# [19] = biological target: Gal(a1-4)Gal(b1-4)GlcNAc(b1-3)Gal(b1-4)Glc
# Summary of the method: as §1
# [20] = biological target: Gal(b1-3)GlcNAc
# Summary of the method: as §1
# [21] = biological target: Gal(b1-3)[Fuc(a1-4)]GlcNAc(b1-3)Gal(b1-3)[Fuc(a1-4)]GlcNAc
# Summary of the method: as §1
# [22] = biological target: Gal(b1-4)GlcNAc(a1-6)Gal(b1-4)GlcNAc
# Summary of the method: as §1
# [23] = biological target: Gal(b1-4)GlcNAc(b1-2)Man(a1-3)[Gal(b1-4)GlcNAc(b1-2)Man(a1-6)]Man(b1-4)GlcNAc(b1-4)GlcNAc
# Summary of the method: as §1
# [24] = biological target: Gal(b1-4)GlcNAc(b1-2)[Gal(b1-4)GlcNAc(b1-6)]Man(a1-6)[GlcNAc(b1-4)][Gal(b1-4)GlcNAc(b1-2)[Gal(b1-4)GlcNAc(b1-4)]Man(a1-3)]Man(b1-4)GlcNAc(b1-4)[Fuc(a1-6)]GlcNAc
# Summary of the method: as §1
# [25] = biological target: Gal(b1-4)GlcNAc(b1-3)Gal(b1-3)GlcNAc
# Summary of the method: as §1
# [26] = biological target: Gal(b1-4)GlcNAc(b1-3)Gal(b1-4)GlcNAc(b1-2)[Gal(b1-4)GlcNAc(b1-3)Gal(b1-4)GlcNAc(b1-6)]Man(a1-6)[Gal(b1-4)GlcNAc(b1-3)Gal(b1-4)GlcNAc(b1-2)Man(a1-3)]Man(b1-4)GlcNAc(b1-4)[Fuc(a1-6)]GlcNAc
# Summary of the method: as §1
# [27] = biological target: Gal6S(b1-4)Glc
# Summary of the method: as §1
# [28] = biological target: GalNAc(a1-3)GalNAc(b1-3)Gal(a1-4)Gal(b1-4)Glc
# Summary of the method: as §1
# [29] = biological target: GalNAc(b1-3)Gal(a1-4)Gal(b1-4)GlcNAc
# Summary of the method: as §1
# [30] = biological target: GalNAc(b1-3)Gal(a1-6)Gal(b1-4)Glc
# Summary of the method: as §1
binder,measurement,setting,value
B1,glycan array binding signal (z-score),[1],0.123
same,glycan array binding signal (z-score),[2],0.203
same,glycan array binding signal (z-score),[3],-0.731
same,glycan array binding signal (z-score),[4],-0.381
same,glycan array binding signal (z-score),[5],-0.458
same,glycan array binding signal (z-score),[6],-0.951
same,glycan array binding signal (z-score),[7],3.33
same,glycan array binding signal (z-score),[8],2.08
same,glycan array binding signal (z-score),[9],-0.079
same,glycan array binding signal (z-score),[10],-0.123
same,glycan array binding signal (z-score),[11],-0.313
same,glycan array binding signal (z-score),[12],-0.818
same,glycan array binding signal (z-score),[13],6.03
same,glycan array binding signal (z-score),[14],-0.561
same,glycan array binding signal (z-score),[15],-0.538
same,glycan array binding signal (z-score),[16],2.52
same,glycan array binding signal (z-score),[17],7.13
same,glycan array binding signal (z-score),[18],3.6
same,glycan array binding signal (z-score),[19],-0.481
same,glycan array binding signal (z-score),[20],-0.484
same,glycan array binding signal (z-score),[21],-0.685
same,glycan array binding signal (z-score),[22],-0.378
same,glycan array binding signal (z-score),[23],-0.419
same,glycan array binding signal (z-score),[24],-0.121
same,glycan array binding signal (z-score),[25],-0.443
same,glycan array binding signal (z-score),[26],-0.519
same,glycan array binding signal (z-score),[27],-0.234
same,glycan array binding signal (z-score),[28],-0.476
same,glycan array binding signal (z-score),[29],3.41
same,glycan array binding signal (z-score),[30],-0.353
